# Reference: the supplement of paper PMC9135407
# Structures can show the parent of a compound that is named as a salt. Hit rate of the full screen: of about 5,800 compounds, about 620 (11%) showed activity. The sample as a whole holds a higher share of actives than the screen did. Values without a mark were called inactive.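 The calls were made as follows: active = score above a cut-off or among the top three wells of a plate; in these data no inactive exceeds 0.85.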
# Test system: primary human hepatic stellate cells (donor 1)
# Assay: scaled lipid accumulation score (0 = DMSO-like, 1 = nortriptyline-like); higher = stronger HSC inactivation (lipid re-accumulation), active = hit call of the paper
# Details: 48 h
# [1] = library stock concentration: 10 mM
# [2] = library stock concentration: 1 mM
# [3] = library stock concentration: 3.33 mM
compound,measurement,setting,value
CC(C)(C)OC(=O)NC1[C@H]2CNC[C@@H]12 (some centres not stated),scaled lipid accumulation score,[1],≤ -0.033
CCCCCCCCCCCCCCCCSP(=O)([O-])OCC[N+](C)(C)C [thio-Miltefosine],scaled lipid accumulation score,[2],≤ 0
CCCCC/C=C\C/C=C\C/C=C\C/C=C\CCCC(=O)NCc1ccoc1,scaled lipid accumulation score,[2],≤ 0
CCCCC(C#N)(Cn1cncn1)c1ccc(Cl)cc1 (configuration not stated) [Myclobutanil],scaled lipid accumulation score,library stock concentration: 6.9 mM,≤ 0
[O-][n+]1ccccc1[S-].[O-][n+]1ccccc1[S-].[Zn+2] [Pyrithione zinc],scaled lipid accumulation score,library stock concentration: 6.3 mM,0.435
same,scaled lipid accumulation score,[1],0.127
c1cncc([C@@H]2CCCN2)c1 [Nornicotine],scaled lipid accumulation score,[1],≤ 0
c1cncc([C@@H]2CCCCN2)c1 [Anabasine],scaled lipid accumulation score,,≤ 0
Fc1cc(F)c2c(c1)[C@H]1C=CC[C@@H]1C(c1cccnc1)N2 (some centres not stated) [Golgicide A],scaled lipid accumulation score,[3],0.872 (active)
same,scaled lipid accumulation score,[1],1.03 (active)
C[C@H](CCC(=O)O)C[C@H](C)C[C@H](C)C(=O)/C=C(\O)[C@H](C)C[C@H](C)C/C=C/[C@@H](C)[C@@H](O)[C@@H](C)[C@@H](O)C[C@@H]1CC[C@@](C)([C@H]2CC[C@@](C)([C@@H](C)O)O2)O1 [Ionomycin],scaled lipid accumulation score,library stock concentration: 7.1 mM,0.48
O=C1CN=C(c2ccccc2)c2cc([N+](=O)[O-])ccc2N1 [Nitrazepam],scaled lipid accumulation score,[1],≤ 0
COc1ccc2[nH]cc(CCN)c2c1 [O-Methylserotonin hydrochloride],scaled lipid accumulation score,[1],≤ -0.055
COc1ccc(CNC(=O)/C=C/c2ccc3[nH]cc(CCN(C)C)c3c2)cc1 [listing 1 of 2 here],scaled lipid accumulation score,[1],0.736
COc1ccc2[nH]cc(CCN)c2c1 [5-Methoxytryptamine],scaled lipid accumulation score,[1],≤ 0
COc1ccc(CNC(=O)/C=C/c2ccc3[nH]cc(CCN(C)C)c3c2)cc1 [listing 2 of 2 here],scaled lipid accumulation score,[1],1.03 (active)
O[C@H]1[C@H](O)[C@@H](O)CN2CC[C@H](O)[C@H]12 [Castanospermine],scaled lipid accumulation score,[1],≤ 0
same,scaled lipid accumulation score,library stock concentration: 26.4 mM,0.125
CCCCCC=CCC=CCC=CCC=CCCCC(=O)NCC(O)CC(=O)O (configuration not stated) [N-Arachidonoyl-3-hydroxy-.gamma.-Aminobutyric Acid],scaled lipid accumulation score,[2],≤ 0
CC[C@H]1CN2CC[C@H]1C[C@H]2[C@H](O)c1ccnc2ccc(OC)cc12 [Hydroquinine hydrobromide hydrate],scaled lipid accumulation score,,≤ 0
CCCC[C@H]1C(=O)O[C@H](C)[C@H](NC(=O)c2cccc(NC=O)c2OC)C(=O)O[C@@H](C)[C@@H]1OC(=O)CC(C)C [2-methoxyantimycin A3],scaled lipid accumulation score,library stock concentration: 9.4 mM,0.292
CC(C)(C)c1cc(C=C(C#N)C#N)cc(Br)c1O,scaled lipid accumulation score,[3],≤ 0
same,scaled lipid accumulation score,[1],≤ 0
CC(C)(C)c1cc(C=C(C#N)C#N)cc(C(C)(C)C)c1O [Tyrphostin 9] [listing 1 of 2 here],scaled lipid accumulation score,[3],0.175
same,scaled lipid accumulation score,library stock concentration: 17.7 mM,0.752
CC(C)(C)c1cc(C=C(C#N)C#N)cc(C(C)(C)C)c1O [Tyrphostin A9],scaled lipid accumulation score,[1],0.728
CC(C)(C)c1cc(C=C(C#N)C#N)cc(C(C)(C)C)c1O [Tyrphostin 9] [listing 2 of 2 here],scaled lipid accumulation score,[1],1.27 (active)
